A selection follows. The true hit rate is not given.
B1: il2ra_site2_2erj_normal_mot_HHH_b1_07741_000000192_0001_1_20_H_._9b1ece5d1ebc94355a99c96473898622_0001_1_af2_0001_0000300001_0000001_0 (protein)
chain: DQEEFLRRAARENPETFIRYAELLAKDAGNPELLKLVEELKEEVEKGEIPPEEAAELVVEVLEEL
B2: il2ra_site2_2erj_sap_23_mot_HHH_b1_06697_000000025_0001_41_54_H_._HHH_b2_03690_0001_0000400021_0000001_0_0001 (protein)
chain: SSSSDYEERVKELLEELRELLEEGDEEKFEELVFEVSQLIFENNDFELFAELTEIFEEFIRSSSS
B3: il2ra_site1_2b5i_normal_mot_HHH_b2_04910_000000118_0001_1_19_H_._HHH_b1_05884_0001_0000500029_0000001_0 (protein)
chain: SSSSSEETRELQELFREADELDRRGNEEEAEEVLREAIELARQAGSRSMLKMLESALKELGSSSS
B4: il2ra_site1_3nfp_normal_mot_HHH_b1_05523_000000027_0001_1_19_H_._HHH_b1_07881_af2_0001_0000100003_0000001_0_af2pred_0001_af2pred_1 (protein)
chain: SSSSTEVSRRVLELIEEALELAQNGNPEEAEEVLREALKLAEEAGNESTARFIRKALEQSSSSSS
B5: il2ra_site1_3nfp_sap_10_mot_cc4219192d8ccd35c40e7b68f9a57604_0001_af2_000000124_0001_16_32_H_._HHH_b2_07250_0001_0000100001_0000001_0_0001 (protein)
chain: SSSSSEIEEEVRELLEEAEQLLKEGDWEEAAKVVEEAMKLASQANDDELDQLIMEWVRKLSSSSS
B6: il2ra_site1_3nfp_sap_18_mot_HHH_b2_03549_000000219_0001_1_18_H_._HHH_b1_06169_0001_0000200013_0000001_0_0001 (protein)
chain: NDERVASKLVEEAARSAGVDEVEVSVSNGTLHVEVSGGDRAARRVEEAAKQIAEWLGVEVEVTFE
B7: il2ra_site1_3nfp_normal_mot_HHH_b1_01231_af2_000000170_0001_1_16_H_._HHH_b1_02076_0001_0000200037_0000001_0_af2pred_0001_af2pred_1_swapped (protein)
chain: SSSSSSREELELKERVLRLLARIRDPEEARRVLEEAEELAKELGDERLLEELEKLLKRLGSSSSS
B8: il2ra_site2_3nfp_sap_21_mot_HHH_b1_06577_af2_000000152_0001_20_36_H_._HHH_b2_07686_0001_0000600063_0000001_0_0001 (protein)
chain: SSSSDEDEERVEKLIEEIERLLEEGDRDEAARLLLEATELAARINNDELARKLLELFLKIQSSSS
B9: il2ra_site2_3nfp_normal_mot_HHH_b1_03851_000000147_0001_21_38_H_._HHH_b1_04525_0001_0000600036_0000001_0 (protein)
chain: SSSSDEERREARELFEELQELLEENDKHAVFEVLMELFELAARTGDEEAARLVLEIYAQLRSSSS
B10: il2ra_site2_2erj_sap_10_mot_HHH_b1_08207_af2_000000250_0001_43_57_H_._HHH_b2_03076_0001_0000100015_0000001_0_0001 (protein)
chain: SSSSDWLHRLYELANRITELASRGNPEEAREVLEELQELAEEANSDNAKWVAEALEKHLNSSSSS
B11: il2ra_site2_3nfp_sap_16_mot_HHH_b1_03316_000000041_0001_39_56_H_._702997820559c2f17efcc64b63c1c749_0001_1_0001_0000200016_0000001_0_0001_af2pred_0001_1_af2pred_ … (protein)
chain: DSEKELFKEALEEGDPALIDAVALAIALAERGKPPEEIEKSVERWLRAQGVPPEEIEEILELLRK
B12: il2ra_site2_3nfp_normal_mot_HHH_b2_01406_000000272_0001_41_55_H_._HHH_b2_00362_0001_0000600032_0000001_0 (protein)
chain: SSSSSDEEEEELEERLEKALEEGDKHLAAQLAAELSELLARLNDPETAVRLAVKVLEFVLSSSSS
B13: il2ra_site2_3nfp_sap_26_mot_HHH_b1_07277_000000260_0001_23_39_H_._HHH_eva_0486_af2_0001_0000400016_0000001_0_0001 (protein)
chain: SAELARRIVELVRRGDPVAEALFALLADVAYKGDPELERLLEEALEALERGNPEEAEEIVRKALK
B14: il2ra_site1_2b5i_sap_17_mot_143f78fc0439b137266e145e81963a82_0001_1_af2_000000250_0001_37_51_H_._2548690152cc24afdf538b66510d0e06_0001_0001_0000200012_0000001_0 … (protein)
chain: SSSSDEKYDEVERLFKKALELRRAGKKEEAKEVLEEALKIAEEAKDEKLVEELKRFLELLSSSSS
B15: il2ra_site2_2erj_normal_mot_HHH_b1_00210_af2_000000043_0001_43_57_H_._HHH_b1_00702_0001_0000100006_0000001_0 (protein)
chain: SSSSDREEVEELLKELEEAYEEGDEEKFEELASRASVLIFQIGDFELWSELAELFAKLNKSSSSS
B16: il2ra_site1_2b5i_normal_mot_HHH_b1_08745_af2_000000166_0001_39_57_H_._HHH_b1_02799_0001_0000100008_0000001_0_af2pred_dldesign_0_af2pred (protein)
chain: SSSSSPEGKEVLRLLEEAEAALKAGDEAGARALLEKALEIAKKAKSNLFVKFVEAALKALESSSS
B17: il2ra_site1_1z92_sap_15_mot_HHH_b2_05498_000000253_0001_19_35_H_._HHH_b1_00069_0001_0001500068_0000001_0_0001_af2pred_0001_af2pred_1 (protein)
chain: SEEEEHIRELIEQIPDPELAEAIKKDFEQALERGIPPERVVRALLRAARLDGDPHAEELLEKALR
B18: il2ra_site1_2b5i_sap_11_mot_HHH_b1_06900_af2_000000048_0001_21_36_H_._a1725d017d863e7f4c76c21e96fab134_0001_1_af2_0001_0000100009_0000001_0_0001_af2pred_0001_af … (protein)
chain: SSSSSTLAQKAAELLEEANEADRNGDPEEARKLLEEAEKIAEEAGSKSLLRSIRVALEQLSSSSS
B19: il2ra_site1_1z92_sap_14_mot_HHH_b1_05862_af2_000000270_0001_22_38_H_._HHH_b1_06212_0001_0000200007_0000001_0_0001_af2pred_0001_af2pred_1 (protein)
chain: SSSSSDLEELIEEIARELAEENNDEDLREELEKAAERLKKLGTSHERARKILEKLVKAARSSSSS
B20: il2ra_site2_3nfp_normal_mot_HHH_b2_07840_000000026_0001_18_34_H_._HHH_b1_00954_0001_0000200021_0000001_0 (protein)
chain: SSSSDLEERLRELLEELEELVKEGDEERFREVAREVIQLVYENNDHEAFAKLADLLYLIESSSSS
B21: il2ra_site1_1z92_normal_mot_c9a8daa1dfea21d1414aecde54be4f54_0001_1_af2_000000024_0001_32_46_H_._15f70e71ac3214bf43105af5abf4654e_0001_1_af2_0001_0000300029_000 … (protein)
chain: DEEAARKDLEFALKQGIPPRSVVRAVLLALEHELGDPEEALEVIERAIKLLNDPELEEVVEKLKP
B22: il2ra_site1_2b5i_sap_21_mot_HHH_b2_08159_000000245_0001_1_21_H_._8ad9ac091cb40d3f9ee7ab2e9a3a3379_0001_0001_0000400039_0000001_0_0001_af2pred_0001_af2pred_1 (protein)
chain: SSSSSELLEEAFELLEEADELAKKGNDEEAEKVLREAEELLEKAGNPSLLRLVRAALRLTSSSSS

Target: il2ra, P01589
Experiment: yeast display titration

Chain of il2ra, P01589 (P01589 whole entry): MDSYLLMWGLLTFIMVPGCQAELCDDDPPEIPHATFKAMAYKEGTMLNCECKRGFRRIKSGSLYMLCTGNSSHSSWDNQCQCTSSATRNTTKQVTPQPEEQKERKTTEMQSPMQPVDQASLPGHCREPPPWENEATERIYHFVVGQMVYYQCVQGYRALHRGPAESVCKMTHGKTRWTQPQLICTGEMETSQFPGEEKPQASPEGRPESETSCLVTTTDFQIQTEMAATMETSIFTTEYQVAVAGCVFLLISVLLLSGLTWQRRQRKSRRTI

Apparent Kd, inactive:
B1 no binding seen
B2 no binding seen
B3 no binding seen
B4 no binding seen
B5 no binding seen
B6 no binding seen
B7 no binding seen
B8 no binding seen
B9 no binding seen
B10 no binding seen
B11 no binding seen
B12 no binding seen
B13 no binding seen
B14 no binding seen
B15 no binding seen
B16 no binding seen
B17 no binding seen
B18 no binding seen
B19 no binding seen
B20 no binding seen
B21 no binding seen
B22 no binding seen

Reference: publication PMC10163288
